The campaign covered roughly 2,300 compounds. About 350 (15%) were called active. Not all results are given here. Entries with a potency or affinity are not part of this list. A number with no mark means an inactive call. No rule for the calls is given here.
assay: HepG2 cell cytotoxicity, dose response, cytotoxicity control for non-replicating M. tuberculosis project (AID 489018); settings: series mostly up to 20 µM; viability: at the top concentration;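 also: HepG2 human liver cells; 100% = vehicle-treated cells and 0% = background signal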

SMILES	viability
COc1ccc(C(=O)OCn2nnc3ccccc3c2=O)cc1[N+](=O)[O-]	112% [at 5 µM]
COc1ccc(C(=O)C2CCCN(C(=O)c3ccc(CSC)o3)C2)cc1F (stereo unspecified)	101%
O=C(N/N=C/c1ccc[nH]1)c1ccncc1	97.8%
CCOC(=O)CC(=O)Nc1ccc(C(=O)OCC)cc1	96.9%
C/C(=N\Nc1nc2ccccc2[nH]1)c1cc2ccccc2o1	89.5% [at 5 µM]
O=C(N/N=C/C=C/c1ccccc1[N+](=O)[O-])c1ccncc1	95.8%
O=C(N/N=C/c1cccc([N+](=O)[O-])c1O)c1cccs1	90%
NC(N)=N/N=C/c1cccc([N+](=O)[O-])c1O	99.4%
COc1cc(Cl)cc(/C=N/NC(N)=O)c1O	103% [at 5 µM]
O=C(NNc1nc2ccccc2s1)Nc1ccc(F)cc1	95%
Cc1cc(N/N=C/c2ccccc2[N+](=O)[O-])nc(-n2nc(C)cc2C)n1	82.7% [at 5 µM]
CCc1nnc(NC(=O)c2cc3ccccc3oc2=O)s1	111% [at 5 µM]
Cn1c(=O)[nH]c(=O)c2c1nc([N+](=O)[O-])n2Cc1ccccc1	75.2% [at 5 µM]
C=CCc1cc(Cl)ccc1OCCCn1ccnc1	90.9%
COc1ccc(C2(O)CCN(CC(=O)Nc3nc(-c4ccccc4)cs3)CC2)cc1	74.6%
Cc1onc(-c2ccccc2Cl)c1C(=O)O/N=C(\N)c1ccc([N+](=O)[O-])o1	82.2%
CCC(CC)COC(=O)C(C#N)c1nc2ccccc2nc1N1CCN(CC)CC1 (stereo unspecified)	80.2%
NCCOc1ccc(C23CC4CC(CC(C4)C2)C3)cc1	92.4%
O=c1[nH]c2ccccc2c2oc(CCl)nc12	105% [at 5 µM]
N=C1/C(=C/c2ccc(OC(=O)c3ccco3)cc2)C(=O)N=C2SC=CN12	98.9%
COC(=O)CN(C#N)c1nc(N(C)C)nc(N(C)C)n1	101%
O=C(N/N=C/c1ccc(O)cc1)c1cccc(C(F)(F)F)c1	95.1%
O=C(Nc1nnc(C2=COCCO2)o1)c1cccc(C(F)(F)F)c1	74.1%
COc1cccc(CN2CCC(N(CCc3ccccc3)Cc3ccccc3)CC2)c1OC	73.7%

SMILES	viability
OCC#CCSc1nnc(-c2ccc(Br)cc2)o1	98.8%
COc1cccc(COC(=O)CCNC(=O)c2ccc(Br)cc2)c1OC	101% [at 5 µM]
CCOC(=O)COc1ccc(C(=O)Nc2cccc(Cl)c2C)cc1	90.5%
O=C(NNC1=Nc2ccccc2SC1)c1ccc(F)cc1	80.8%
O=C(Nc1nnc(-c2ccc(Br)cc2)o1)c1ccco1	90.6%
O=C(Nc1nnc(-c2ccco2)o1)c1ccc(Cl)s1	100% [at 5 µM]
CCOc1cc(-c2nnc(NC(=O)c3ccco3)o2)cc(OCC)c1OCC	71.3%
CCOc1ccc(OCCSc2ccc(S(=O)(=O)N3CCN(C)CC3)cn2)cc1	96.9% [at 5 µM]
COC(=O)c1ccc(Sc2nnnn2-c2ccccc2)c([N+](=O)[O-])c1	98.1%
FC(F)c1nnc2ccc(Cl)nn12	116%
O=C(N/N=C/c1ccc([N+](=O)[O-])s1)c1cccnc1	70.9%
O=C(COc1ccccc1)Nc1nnc(-c2ccc3c(c2)CCCC3)o1	101%
Cc1cc(Cl)ccc1OCC(=O)NNC(=O)c1cnccn1	100% [at 5 µM]
O=C(N/N=C\c1ccc([N+](=O)[O-])s1)c1cncc(Br)c1	86.6% [at 5 µM]
Cc1c(C(=O)N(C)C)sc2nc(-c3ccccn3)[nH]c(=O)c12	105% [at 5 µM]
CN(C)CCCNc1nc2sc3c(c2c(=O)n1CCc1ccccc1)CCCCC3	86.3% [at 5 µM]
CN(C)CCCn1c(=O)n(C2CCCCC2)c(=O)c2c3c(sc21)CCCCC3	75.5%
Cn1c(O)c(C(=Nc2ccccc2)SCc2ccccc2Cl)c(=O)n(C)c1=O	75%
C=CCOc1ccc(CNCCO)cc1OCC	104%
CCc1cc(OCCCCNCc2ccccc2)ccc1Cl	97.5%
C/C(=N/Nc1ccnc2cc(Cl)ccc12)c1ccc(N)cc1	74.7%
CC1CCN(C(=O)COC(=O)c2cc3ccccc3cc2O)CC1	93.4%
CCc1c(C)c2ccc(OCC(=O)OC)cc2oc1=O	99%
COc1n[nH]c(C(=O)Nc2cc(F)ccc2C)c1[N+](=O)[O-]	75.7%

SMILES	viability
Nc1nonc1C(=O)N/N=C/c1ccc([N+](=O)[O-])o1	82.7%
O=[N+]([O-])c1ccc(/C=N/NS(=O)(=O)c2ccc(Cl)cc2)o1	103%
Cc1ccccc1NC(=O)c1ccc([N+](=O)[O-])o1	102% [at 5 µM]
COc1ccc(C(=O)NCC(=O)N/N=C/c2ccc([N+](=O)[O-])o2)cc1OC	91.9%
Cc1cc(C(=O)N/N=C/c2ccc([N+](=O)[O-])o2)c(C)o1	88.4%
Cc1cc(C)cc(OCC(=O)N/N=C/c2ccc([N+](=O)[O-])o2)c1	92%
Cc1cccc(NC(=O)c2ccc([N+](=O)[O-])o2)c1C	95%
O=C(Nc1ccccc1)c1cc2ccccc2o1	85.3%
CN1C(c2ccccc2)CC(=NO)CC1c1ccccc1 (stereo unspecified)	108%
COc1ccccc1NC(=O)c1cnc(SC)nc1	118%
O=C(CC(=O)c1cc(Cl)ccc1O)c1ccccc1	102% [at 5 µM]
COc1ccc(-c2noc(-c3cc4ccccc4oc3=O)n2)cc1	100%
O=C(N/N=C/c1ccc(Br)s1)c1ccccc1[N+](=O)[O-]	90.1%
CCc1nnc(N/N=C/c2ccc(-c3ccc([N+](=O)[O-])cc3)o2)n1N	95.3%
O=C(N/N=C\c1ccc([N+](=O)[O-])o1)c1cncc(Br)c1	109% [at 5 µM]
O=C(N/N=C/c1ccc([N+](=O)[O-])o1)c1sc2ccccc2c1Cl	78.8%
O=C(N/N=C\c1ccc([N+](=O)[O-])o1)C1COc2ccccc2O1 (stereo unspecified)	101%
COc1ccccc1OCC(=O)N/N=C/C=C/c1ccc([N+](=O)[O-])o1	93.9%
Cc1nonc1C(=O)N/N=C/c1ccc([N+](=O)[O-])o1	96.3%
Cc1ccc(OCC(=O)N/N=C/c2ccc([N+](=O)[O-])o2)cc1	95.7%
CCCCCCCC(=O)N/N=C/c1ccc([N+](=O)[O-])o1	97.7%
Brc1c(-c2ccc3c(c2)OCO3)nc2ncccn12	86.5% [at 5 µM]
O=C(Nc1ccc(N2CCN(C(=O)c3ccco3)CC2)c(Cl)c1)c1cccs1	72%
COC(=O)c1ccccc1Sc1ncnc2onc(C)c12	113%

SMILES	viability
Cc1c(Cl)cccc1-c1ccc(CNCc2ccccn2)o1	94.3%
N#Cc1nc(-c2ccc(OCc3ccccc3)cc2)oc1NCCCn1ccnc1	77.7%
CCOC(=O)C(C)Oc1cc(Cl)c(C=O)cc1OC (stereo unspecified)	94.7%
N/N=C(/Cc1nc2ccccc2[nH]1)c1ccc([N+](=O)[O-])cc1	96.1%
O=C(Nc1cc(C(F)(F)F)ccc1-n1cncn1)c1ccc([N+](=O)[O-])o1	103%
COc1ccccc1-c1nnc(Sc2nc([N+](=O)[O-])nn2C)o1	90.9%
Cc1cc(C)c(C(=O)COC(=O)c2ccc([N+](=O)[O-])o2)cc1C	105%
COc1ccc2cc(C(=O)C3CCCN(Cc4cccc(C)n4)C3)ccc2c1 (stereo unspecified)	96.1%
CCCCOc1ccc(NC(=O)CN2CCN(Cc3ccccc3)CC2)cc1	96.9%
CC(C)(C)c1ccccc1OCCOCCN1CCCCCC1	98.4% [at 5 µM]
CS/C(Nc1cc(Cl)ccc1Cl)=C(/C#N)C(=O)c1ccco1	87.2%
Cc1[nH]c2ccccc2c1C(=O)COC(=O)c1ccc([N+](=O)[O-])s1	114%
c1ccc(-c2n[nH]c(-c3ccccn3)n2)nc1	93.6%
c1ccc(Nc2nc(-c3ccccn3)cs2)cc1	101% [at 5 µM]
COC(=O)C(C)Oc1ccc2cc(-c3ccccc3)c(=O)oc2c1 (stereo unspecified)	103%
O=C(CCS(=O)(=O)Cc1ccccc1)Nc1ncc([N+](=O)[O-])s1	112% [at 5 µM]
O=S(=O)(c1ccc(OCC2CO2)cc1)c1ccc(OCC2CO2)cc1 (stereo unspecified)	75.9%
Cc1ccccc1C(=O)NN1CC(C(=O)OCc2ccc(Cl)c(Cl)c2)CC1=O (stereo unspecified)	119%
CCC(C)c1ccc(OCCn2ccnc2)cc1 (stereo unspecified)	80%
Cc1ccc2nc(C)c3c(c2c1)COC3	104%
Cc1[nH]n(-c2cccc(Cl)c2)c(=O)c1/C=N/n1c(C)nc2ccccc2c1=O	109% [at 5 µM]
CC(C)(C)NCC1(CO)SC(N)=NC1=O (stereo unspecified)	106%
CCOC(=O)/C=C1\Nc2ccccc2OC1=O	77.3%
COc1cc(NC(=O)C/C(C)=N/NC(=O)c2cccs2)c(OC)cc1Cl	73.3%

SMILES	viability
O=C(Nc1nnc(-c2ccco2)o1)c1cccc2ccccc12	108%
COC(=O)c1cc(-c2ccc(OC)cc2)on1	116%
COc1ccc(/C=C/c2nc3ccccc3c(=O)o2)cc1	113% [at 5 µM]
CC(=O)c1ccc(OC(=O)c2ccc(-n3nc(C)cc3C)cc2)cc1	103% [at 5 µM]
Cn1nnc(NC(=O)COc2ccc(C3CCCCC3)cc2)n1	106%
O=Cc1ccnc(-c2ccc(OC(=O)c3ccco3)cc2)n1	101%
Cc1ccc(N/N=C2\CS(=O)(=O)N(C)c3ccsc32)cc1	101%
COc1cccc(NC(=O)c2ccc(C(=O)c3ccccc3)o2)c1	96.3%
O=C(N/N=C/c1ccc(Br)s1)c1cccnc1	94%
COc1ccc(C(=O)N/N=C/c2cccc3cccnc23)cc1	73%
COc1cc(OC)cc(C(=O)NNC(=O)c2ccccn2)c1	82.4% [at 5 µM]
O=C(N/N=C/c1ccc[nH]1)c1cccnc1	90.3%
O=C(N/N=C/c1ccccn1)c1cc([N+](=O)[O-])cc([N+](=O)[O-])c1	97.3%
O=C(N/N=C/c1ccccn1)c1cccc([N+](=O)[O-])c1	99.3%
COc1ccc(OCC(=O)NNC(=O)c2ccccn2)cc1	102%
Cc1ccc2[nH]c(C)c(CCNC(=O)c3cc4cc([N+](=O)[O-])ccc4oc3=O)c2c1	101%
Cc1cccc(NCCC(=O)c2ccc([N+](=O)[O-])cc2)c1C	96.3%
CC(C)c1ccc(C2=C(O)c3ccccc3C(=O)C2=O)cc1	88.6%
O=C(CC1CCCC1)OCn1nnc2ccccc2c1=O	109%
O=C(c1cc([N+](=O)[O-])cc([N+](=O)[O-])c1)N(Cc1nnc(-c2ccccc2Cl)o1)C1CC1	91.3%
